An excerpt weighted towards active compounds, which were near 4.2% of everything screened.
Cav32 inh – human Cav3.2 channel inhibition, primary screen; O95180; Cav3.2-expressing cells, Fluo-4 calcium fluorescence FDSS; hits give low values; B-score at 10 µM; 4% of 100,000 active; AID 449739;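 active = single-dose well whose peak fluorescence ratio is a statistical outlier from its plate by either plate-standardised score or position-corrected B-score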
Mac1 fbg enh – CD11b/CD18-fibrinogen binding enhancement; P05107+P11215; K562 CD11b/CD18 adhesion to fibrinogen, ATPlite luminescence; activation, % at 10 µM; 0.07% of 93,000 active; AID 1499;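 active = 10 µM primary screen giving 50% or more activity, confirmed by 40% or more on retest at that dose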
Ec RNAP inh – blocks E. coli RNA polymerase transcription | P0A8V2 | fluorescence transcription assay | inhibition, %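 (tested at 10 µM)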 | 0.2% of 62,000 active | AID 559; in the data active = inhibition above about 20%;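 also: 0% = enzyme without compound and 100% = no enzyme blank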
PTK2B oligo ant – blocks oligomerization of human Pyk2 in cells; Q14289; Q293 cells, Pyk2 FERM NanoBiT luminescence; hits give low values; z-score (the deposit names both 25 µM and 10 µM); 0.83% of 99,000 active;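 active = Z-score of -3 or lower, scaled per plate to the spread of control and sample wells; inactive = z-score above -3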;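 also: negative z-score means lost luminescence so less FERM oligomerization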
Mac1 fbg inh – blocks human CD11b/CD18 adhesion to fibrinogen; inhibition, % at 10 µM; K562 CD11b/CD18 adhesion to fibrinogen, ATPlite luminescence; Mn2+ added to activate the integrin; 0.54% of 93,000 active; AID 1497;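 active = primary inhibition of 50% or more at 10 µM, then 40% or more on retest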
The depositor's hits bear a star; . = no result shown.

SMILES | Cav32 inh | Mac1 fbg enh | Ec RNAP inh | PTK2B oligo ant | Mac1 fbg inh
CCn1c(-c2ccc(N)cc2)nc2ccccc21 | 0.07 | 7 | 5 | . | 0
C[C@@H]1CC=C[C@H]2[C@H]1C(=O)N(Cc1ccccc1)[C@H]2c1cccc([N+](=O)[O-])c1 | -0.57 | . | . | . | .
O=C(CN1CCSC1=NCc1ccccc1)c1ccccc1 | . | 0 | . | . | 2
CCCCCCN(C(=O)CCCCCN1C(=O)NC(c2ccc(-c3ccccc3)cc2)C(C(=O)OCc2ccccc2)=C1C)C(C(=O)NCCCC)c1ccc(O)cc1 (configuration not stated) | -0.78 | . | . | . | .
Cc1cc(C(=O)OCn2nnc3ccccc3c2=O)c(C)n1-c1ccccc1 | . | 5 | 4 | -3.7* | 25
O=C(Nc1ccc(Cl)cc1)c1cc(S(=O)(=O)N2CCOCC2)cs1 | -0.4 | -3 | . | -0.75 | 32
O=C(O)c1ccc(NC(=S)NC(NC(=O)c2ccco2)C(Cl)(Cl)Cl)cc1 (configuration not stated) | -4* | -1 | . | 1.3 | -66
Cc1nc2ccc(NS(=O)(=O)c3ccc4c(c3)OCCO4)cc2s1 | -1.2 | -10 | . | -0.81 | 102*
CCOc1cc(C)c(Cl)cc1S(=O)(=O)NCc1ccc2c(c1)OCO2 | . | 1 | 4 | 0.24 | -10
COc1cccc(-c2csc(N3CCN(C(=S)Nc4ccccc4OC)CC3)n2)c1 | -2.6 | -1 | . | 0.84 | 2
O=C(Nc1ccccc1)N1CC=C(c2ccccc2)CC1 | -0.99 | 3 | 1 | . | -1
COc1ccc(NC2c3ccccc3C(=O)N2Cc2ccco2)cc1OC (configuration not stated) | 0.34 | 4 | 12 | . | -5
CCOC(=O)c1c(C)n(CCNC(C)=O)c2ccc(O)cc12 | 0.78 | 0 | . | 0.2 | 5
CCc1ccc(-n2c(=O)c3c(C)c(C(=O)N(C)C)sc3n(CC(=O)NCc3ccco3)c2=O)cc1 | 0.0072 | 1 | . | 0.71 | -2
Cc1ccc(O)c(C(=O)c2cnn(C(=O)Cc3csc(C)n3)c2)c1 | -1.3 | -6 | 8 | -0.02 | -3
Cc1cc(C)cc(NC(=O)C2(c3ccccc3)CC2(Cl)Cl)c1 (configuration not stated) | -6.1* | -3 | . | -2.4 | 6
O=C(Cn1c(C(=O)N2CCN(C3CCCCC3)CC2)cc2sccc21)c1ccccc1 | -0.23 | 1 | . | -2.1 | 6
O=C(NCc1ccc2c(c1)OCO2)c1cc(-c2ccccc2)nn1CC1CC(c2cccnc2)=NO1 (configuration not stated) | 1.7 | . | . | . | .
O=[N+]([O-])c1ccc(N2CCCC2)cc1NC(c1ccccc1)c1ccccc1 | -2.3 | 0 | . | -1.8 | -1
COC(=O)C(C(C)=O)C1=C/C(=N\S(=O)(=O)c2ccc(C)cc2)c2ccccc2C1=O (configuration not stated) | -2.9 | -2 | . | -0.57 | 66*
COc1ccc(NC(=O)CSc2nnc(Cc3cccn3C)n2-c2ccc(OC)cc2)cc1 | -8.1* | 5 | 3 | . | -9
Cc1ccccc1Cn1nc(C)c(NC(=O)c2sc3ccccc3c2Cl)c1C | -6.8* | 6 | . | -1.5 | -12
CCc1cccc(CC)c1-n1c(SCn2nnc3ccccc3c2=O)nnc1-c1cccnc1 | -5.3* | 0 | . | -2.4 | -4
COCCn1nnnc1C(c1cccs1)N1CCN(c2cccc(C(F)(F)F)c2)CC1 (configuration not stated) | -5.4* | 3 | . | -0.61 | 5
CCc1cccc(C)c1NC(=O)C1CN(S(=O)(=O)c2ccccc2)CCN1S(=O)(=O)c1ccccc1 (configuration not stated) | . | 3 | . | . | 2
SMILES | Cav32 inh | Mac1 fbg enh | Ec RNAP inh | PTK2B oligo ant | Mac1 fbg inh
O=C(NC1CCCc2ccccc21)c1cccc(S(=O)(=O)N2CCN(c3ccccc3)CC2)c1 (configuration not stated) | -10* | 4 | . | -0.6 | 10
COc1ccc(NC(=O)Cn2nc(C(F)(F)F)c3c2CCCC3)cc1OC | 0.0017 | . | . | -0.15 | .
C=CCc1cc(C)ccc1OCC(O)CN1CCN(c2ccccc2)CC1 (configuration not stated) | -4.6* | -3 | -1 | -0.33 | 14
CC(C)C(=O)Nc1ccnc(-c2cccnc2)n1 | 0.5 | . | . | 0.92 | .
NC(=O)[C@H](Cc1cc2ccccc2s1)NC(=O)[C@@H]1CC2(CC(c3cccc(NC(=O)[C@@H]4CCC(=O)N4)c3)=NO2)CN1C(=O)/C=C/c1c(F)cccc1Cl (some centres not stated) | -0.031 | 148* | . | . | 1
Cc1ccc2oc(=O)c3cnn(CC(=O)Nc4cc(-c5cccc(F)c5)no4)c3c2c1 | 0.16 | . | . | . | .
CC(C)(C)NC(=O)NC(=O)COC(=O)c1cc(=O)[nH]c2ccccc12 | -0.0015 | 0 | . | -3.8* | -17
CCOC(=O)c1sc(NC(=O)c2cc(-c3ccccc3)nc3ccccc23)c(C#N)c1C | -4.1* | . | . | -1.5 | .
Cc1cc(C(=O)N/N=C/c2cccc([N+](=O)[O-])c2)c(C)o1 | -0.55 | . | . | -0.76 | .
CC(C)C(=O)N1CCC2(CC1)Oc1ccc(Cl)cc1C(=O)C21CC(c2cccnc2)=NO1 (configuration not stated) | -0.77 | . | . | . | .
Nc1cc(-c2ccc(Br)cc2)nn1S(=O)(=O)c1cccc2nsnc12 | . | 3 | . | . | 3
O=C(NCC(=O)N(Cc1ccccc1)C(C(=O)NC1CCCCC1)c1ccco1)c1ccco1 (configuration not stated) | -1.2 | . | . | -0.27 | .
O=C(Nc1cccc(C(F)(F)F)c1)c1ccco1 | 0.21 | . | 3 | -0.43 | .
Cc1ccc(Cn2c(CCNc3nc(-c4ccc(Cl)c([N+](=O)[O-])c4)cs3)nc3cc(C(=O)NCCCO)ccc32)cc1 | 0.02 | . | . | . | .
CC1(c2nnc(-c3ccncc3)o2)CC(c2cccc(Cl)c2)=NO1 (configuration not stated) | 0.008 | . | . | . | .
CCNC(=S)N(Cc1ccc2c(c1)OCO2)C1CC(=O)N(c2ccc(F)cc2)C1=O (configuration not stated) | -7.1* | -6 | . | -0.13 | -14
CCO[C@@H]1OC(C(N)=O)=C[C@H](C2CC2)[C@H]1CCCO | 0.55 | . | . | . | .
COC(=O)C1=C(O)C(C(=O)OC)C(c2ccc(C)cc2)C(C#N)(C#N)C1c1ccc(C)cc1 (configuration not stated) | -5.6* | . | . | -1.3 | .
O/N=C\c1cccn1-c1ccc(Br)cc1 | -0.057 | 2 | . | 1.2 | 22
Cc1ccc(-c2nnn(CC(=O)N(c3ccccc3F)C(CC(C)C)C(=O)NCC3CCCO3)n2)cc1 (configuration not stated) | -4.4* | . | . | -0.24 | .
COc1cccc(N2CCN(c3ncnc4c3[nH]c3ccccc34)CC2C)c1 (configuration not stated) | -5.9* | . | 0 | . | .
CN(CCC#N)C(=O)COC(=O)c1ccc(CNS(=O)(=O)c2ccc(F)c(Cl)c2)cc1 | . | -3 | . | . | -16
CCOC(=O)CSc1nc(C2CC2)cc(-c2ccc(F)cc2)c1C#N | -3.5 | 0 | . | -3.3* | 12
Cc1ccc(NC2c3ccccc3C(=O)N2CCN2CCOCC2)cc1 (configuration not stated) | 1.3 | -2 | . | . | -8
CC(=O)c1cccc(NC(=O)Nc2ccc3c(c2)N(C)C(=O)CS3)c1 | -1.4 | 0 | 6 | -3.3* | 16
COc1ccc(-n2c(Cc3cccn3C)nnc2SCC(=O)Nc2ccc(C(C)=O)cc2)cc1 | -8.4* | 1 | 7 | . | 7
O=C1Nc2ccccc2C12OCC(COc1ccc(Cl)cc1)O2 (configuration not stated) | -5.4* | 10 | 5 | -0.88 | 12
CNC(=S)N1N=C(c2ccc(C)cc2)CC1c1ccc(Br)cc1 (configuration not stated) | -6.3* | -2 | . | -1.7 | -18
CCn1c(CCC(=O)Nc2cc(F)ccc2C)nc2cc(S(=O)(=O)N(C)C)ccc21 | 1.6 | 1 | 4 | 0.82 | -5
